Here are results for 19 compounds from PubChem BioAssay (NCI).

Some test systems named below: SK-MEL-2 melanoma; EKVX NSCLC; SN12C renal; UO-31 renal; TK-10 renal; ACHN renal; CAKI-1 renal; A498 renal; CCRF-CEM leukemia; MOLT-4 leukemia.
Holding throughout (assay): NCI-60 one-dose screen, 48 h (100 = growth as untreated, 0 = no growth, -100 = all killed)
Details in all cases: 10 µM unless noted

The structures appear in SMILES notation. This is part of a sample that, as a whole, favours compounds with a hit. Of some 83,000 tested, about 20% had one in any assay.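 Single-concentration screen, 48 h exposure, 96-well plates. Endpoint: percent growth. Below 10 = active.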 A number with no mark means an inactive call. Activity calls are given as the source filed them.

`CC1=C(C(=O)Nc2ccccc2)C(c2ccc3c(c2)OCO3)NC(=S)N1` (stereo not given): the growth in the assay with SK-MEL-2 melanoma is 106%; in the assay on EKVX NSCLC, 107%; in the assay on SN12C renal it was 104%; in the assay with UO-31 renal it was 88.2%; in the assay on TK-10 renal it was 97.8%; in the assay on ACHN renal, 107%. Further, the growth is 97.1% in the assay on CAKI-1 renal, 114% with A498 renal, 115% in the assay with CCRF-CEM leukemia and 112% with MOLT-4 leukemia.
For `C/C=C(\C)C(=O)N[C@H]1C(O)C[C@]2(C)C3CC[C@@]4(C)C(CC[C@@H]4C(C)N(C)C)C3CCC2C1O` (stereo not given in full), the growth in the assay on SK-MEL-2 melanoma was 117%; in the assay with EKVX NSCLC, 66%; in the assay with SN12C renal, 68.1%; in the assay on UO-31 renal, -0.798% (active); with TK-10 renal, 109%; in the assay with ACHN renal, 60.4%. Also, the growth in the assay on CAKI-1 renal is 80.3%; in the assay with A498 renal, 92.9%; with CCRF-CEM leukemia, 14.6%; in the assay with MOLT-4 leukemia, 17%.
Turning to `Cc1ccc(/C=C/C(=O)Nc2ncc(Cc3ccc(F)cc3)s2)o1`, the growth is 46.9% in the assay with SK-MEL-2 melanoma; 48.5% in the assay with EKVX NSCLC; 66.3% in the assay on SN12C renal; 40.4% in the assay with UO-31 renal; 61.9% in the assay on TK-10 renal; 56.3% with ACHN renal. Also, the growth with CAKI-1 renal is 35.4%; in the assay with A498 renal it was 27.3%; in the assay on CCRF-CEM leukemia, 45.1%; with MOLT-4 leukemia it was 35%.
In the case of `O=C1c2ccccc2C(=O)C1c1ccc(Br)cc1`, the growth in the assay with SK-MEL-2 melanoma was 106%; in the assay on EKVX NSCLC, 95.6%; in the assay on SN12C renal, 95.3%; with UO-31 renal, 82.6%; in the assay on TK-10 renal, 125%; in the assay with ACHN renal it was 97.1%. Besides, the growth in the assay with CAKI-1 renal was 82.8%; in the assay with A498 renal, 85.5%; in the assay with CCRF-CEM leukemia, 75.6%; with MOLT-4 leukemia, 101%.
As for `Nc1nc(NC(=O)Nc2ccc(C(=O)O)cc2)nn1-c1ccc(S(N)(=O)=O)cc1`, the growth is 110% in the assay with SK-MEL-2 melanoma; 105% with EKVX NSCLC; 89.5% in the assay with SN12C renal; 80.7% in the assay with UO-31 renal; 106% with TK-10 renal; 99.6% in the assay on ACHN renal. Besides, the growth with CAKI-1 renal is 90.3%; with A498 renal, 90.6%; with CCRF-CEM leukemia it was 99.4%; in the assay with MOLT-4 leukemia, 93.1%.
As to `COc1cc(OC)cc(-c2ccc(-c3ccc(C(=N)N)o3)o2)c1`, the growth with SK-MEL-2 melanoma is 88.1%; in the assay with EKVX NSCLC, 85.2%; in the assay on SN12C renal, 53%; in the assay on UO-31 renal it was 67.3%; in the assay on TK-10 renal, 83.7%; in the assay on ACHN renal, 72.6%. Moreover, the growth in the assay with CAKI-1 renal was 81.3%; in the assay on A498 renal, 68.5%; in the assay with CCRF-CEM leukemia, 48.3%; in the assay with MOLT-4 leukemia, 31.4%.
As to `CCN1C(=O)N(CC)C2C1NC(=S)N2/N=C/c1ccc(OC)cc1` (stereo not given), the growth in the assay on SK-MEL-2 melanoma was 65%; in the assay on EKVX NSCLC, 79.6%; in the assay with SN12C renal, 62.6%; in the assay with UO-31 renal it was 51.8%; in the assay on TK-10 renal, 79.8%; with ACHN renal, 64%. Moreover, the growth with CAKI-1 renal is 32.9%; in the assay on A498 renal, 29.9%; in the assay with CCRF-CEM leukemia it was 52.8%; in the assay on MOLT-4 leukemia it was 47.7%.
`C#CCOc1cccc(-c2ncnc3cc(NC(=O)C=C)ccc23)c1`: the growth in the assay with SK-MEL-2 melanoma was 46.7%; in the assay with EKVX NSCLC, 72.2%; in the assay with SN12C renal it was 15%; in the assay with UO-31 renal it was 15%; in the assay on TK-10 renal, 13.8%; in the assay with ACHN renal, 25.5%. In addition, the growth with CAKI-1 renal is 15.9%; in the assay with A498 renal it was 44.5%; with CCRF-CEM leukemia, 8.7% (active); in the assay with MOLT-4 leukemia, 30.8%.
Take `O=C(NNC(=O)c1ccc(NC(=O)c2ccccn2)cc1)Nc1ccc2ccccc2c1`: the growth was 114% in the assay on SK-MEL-2 melanoma; 113% in the assay with EKVX NSCLC; 101% in the assay on SN12C renal; 82.5% with UO-31 renal; 111% in the assay with TK-10 renal; 104% in the assay with ACHN renal. Further, the growth with CAKI-1 renal was 106%; with A498 renal, 137%; in the assay with CCRF-CEM leukemia, 104%; with MOLT-4 leukemia, 108%.
`O=C(N/N=C\c1ccccc1S(=O)(=O)O)N/N=C/c1ccccc1S(=O)(=O)O`: the growth in the assay with SK-MEL-2 melanoma was 99.8%; with EKVX NSCLC, 102%; in the assay with SN12C renal it was 102%; in the assay with UO-31 renal it was 92.5%; with TK-10 renal, 100%; in the assay on ACHN renal it was 98.7%. Also, the growth in the assay on CAKI-1 renal was 88.7%; in the assay with A498 renal, 101%; with CCRF-CEM leukemia, 102%; with MOLT-4 leukemia, 92.3%.
As to `CCN(CC)CCN1C(=O)c2c(c(C)c3c(oc4ccc(OC)cc43)c2C)C1=O`, the growth was 115% in the assay with SK-MEL-2 melanoma; 101% in the assay with EKVX NSCLC; 92.6% in the assay with SN12C renal; 17.5% in the assay with UO-31 renal; 94.3% with TK-10 renal; 9.28% (active) with ACHN renal. Besides, the growth with CAKI-1 renal was 95.8%; in the assay on A498 renal, 90.8%; in the assay with CCRF-CEM leukemia it was 90.2%; with MOLT-4 leukemia it was 96.2%.
On to `O=S(=O)(NCCNc1nccc(-c2c(-c3ccc(F)c(O)c3)nc3sccn23)n1)c1ccc(F)cc1`, for which the growth with SK-MEL-2 melanoma is 12.3%; with EKVX NSCLC, 55.7%; in the assay on SN12C renal, 28.5%; with UO-31 renal, 3.56% (active); in the assay on TK-10 renal, 83.5%; in the assay on ACHN renal, 19.7%. The growth in the assay with CAKI-1 renal is 20.6%; in the assay on A498 renal it was 70.9%; in the assay on CCRF-CEM leukemia, 12.7%; in the assay on MOLT-4 leukemia, 11.7%.
With `CN1C(=O)/C(=C/c2ccc(C(=O)Nc3ncc(Cc4cccc(Cl)c4)s3)cc2)SC1=S`, the growth in the assay on SK-MEL-2 melanoma is 91.7%; with EKVX NSCLC it was 55.9%; in the assay with SN12C renal it was 84.2%; in the assay on UO-31 renal, 55.6%; in the assay on TK-10 renal, 56%; in the assay on ACHN renal, 33.2%. Also, the growth with CAKI-1 renal was 26.3%; in the assay with A498 renal, 74.9%; in the assay with CCRF-CEM leukemia, 69.3%; with MOLT-4 leukemia, 52.4%.
As for `C=CCC(CCCC)(C(=O)OCC)C(=O)OCC`, the growth was 100% in the assay with SK-MEL-2 melanoma; 114% with EKVX NSCLC; 110% in the assay on SN12C renal; 85.3% in the assay on UO-31 renal; 104% with TK-10 renal; 102% in the assay on ACHN renal. Further, the growth in the assay on CAKI-1 renal is 96.7%; with A498 renal, 111%; in the assay with CCRF-CEM leukemia, 93.2%; in the assay on MOLT-4 leukemia, 108%.
Regarding `CN1CCN(C(=O)C(C)(C)c2ccc(C(=O)Nc3cn4cc(-c5ccncc5)ccc4n3)cc2)CC1`, the growth was -26.7% (active) in the assay with SK-MEL-2 melanoma; 17.9% with EKVX NSCLC; 15.6% with SN12C renal; -23.7% (active) in the assay with UO-31 renal; 0.354% (active) in the assay with TK-10 renal; 2.6% (active) with ACHN renal. Besides, the growth with CAKI-1 renal is -5.37% (active); in the assay with A498 renal, -63.2% (active); in the assay with CCRF-CEM leukemia, 16%; with MOLT-4 leukemia, 11.3%.
For `C=C(C)[C@@H]1CC[C@]2(C)[C@H](CC=C3[C@@H]4CC(C)(C)CC[C@]4(CO)CC[C@]32C)[C@@]1(C)CCCN`, the growth with SK-MEL-2 melanoma was -35.7% (active); with EKVX NSCLC, 97.4%; in the assay with SN12C renal, -59.7% (active); in the assay with UO-31 renal, 47.7%; in the assay with TK-10 renal it was -45.8% (active); with ACHN renal, -40.8% (active). In addition, the growth is 40.3% with CAKI-1 renal, 80.5% with A498 renal, -18.4% (active) in the assay on CCRF-CEM leukemia and -35.9% (active) with MOLT-4 leukemia.
Regarding `O=C1/C=C/[C@@H](O)[C@@H]2C[C@@H](O)C[C@H]2/C=C/CCC[C@H](CCO)O1`, the growth in the assay on SK-MEL-2 melanoma was -20.3% (active); in the assay on EKVX NSCLC it was 9.95% (active); with SN12C renal it was 10.5%; in the assay on UO-31 renal it was 18.1%; in the assay on TK-10 renal, -30.4% (active); with ACHN renal, 5.87% (active). In addition, the growth in the assay on CAKI-1 renal was 1.05% (active); in the assay with A498 renal, -33.3% (active); with CCRF-CEM leukemia it was 18.8%; in the assay on MOLT-4 leukemia, 15.1%.
As to `Cc1ccc(/C=C/C(=O)c2cccc(OCCCOc3cccc(C(=O)/C=C/c4ccc(C)cc4)c3)c2)cc1`, the growth is 105% in the assay with SK-MEL-2 melanoma; 80% with EKVX NSCLC; 79.6% in the assay on SN12C renal; 64% in the assay on UO-31 renal; 120% with TK-10 renal; 78.6% in the assay on ACHN renal. Further, the growth was 68.1% in the assay with CAKI-1 renal, 86.4% with A498 renal, 73.6% in the assay on CCRF-CEM leukemia and 85.1% in the assay with MOLT-4 leukemia.
For the compound `CCOC(=O)C(=Cc1ccc(-c2ccccc2)cc1)C(=O)OCC`, the growth in the assay on SK-MEL-2 melanoma is 51.8%; in the assay with EKVX NSCLC it was 95%; in the assay on SN12C renal, 67.3%; in the assay with UO-31 renal, 55.4%; with TK-10 renal it was 66%; with ACHN renal, 34%. Besides, the growth in the assay with CAKI-1 renal was 85.6%; in the assay on A498 renal it was 108%; in the assay on CCRF-CEM leukemia it was 1.19% (active); with MOLT-4 leukemia it was -3.57% (active).
